Measurements published in ChEMBL document CHEMBL4808148, “HDAC6 screening dataset using tau-based substrate in an enzymatic assay yields selective inhibitors and activators” (2021).
The whole screen tested about 5,600 compounds, of which about 390 (7%) showed an effect of 50% or more. This excerpt belongs to a sample that is enriched for strong results.

Assays:
[1] = target: T1, Protein deacetylase HDAC6 (Homo sapiens) (UniProt Q9UBN7); settings: at 10 µM
T1 sequence (whole entry): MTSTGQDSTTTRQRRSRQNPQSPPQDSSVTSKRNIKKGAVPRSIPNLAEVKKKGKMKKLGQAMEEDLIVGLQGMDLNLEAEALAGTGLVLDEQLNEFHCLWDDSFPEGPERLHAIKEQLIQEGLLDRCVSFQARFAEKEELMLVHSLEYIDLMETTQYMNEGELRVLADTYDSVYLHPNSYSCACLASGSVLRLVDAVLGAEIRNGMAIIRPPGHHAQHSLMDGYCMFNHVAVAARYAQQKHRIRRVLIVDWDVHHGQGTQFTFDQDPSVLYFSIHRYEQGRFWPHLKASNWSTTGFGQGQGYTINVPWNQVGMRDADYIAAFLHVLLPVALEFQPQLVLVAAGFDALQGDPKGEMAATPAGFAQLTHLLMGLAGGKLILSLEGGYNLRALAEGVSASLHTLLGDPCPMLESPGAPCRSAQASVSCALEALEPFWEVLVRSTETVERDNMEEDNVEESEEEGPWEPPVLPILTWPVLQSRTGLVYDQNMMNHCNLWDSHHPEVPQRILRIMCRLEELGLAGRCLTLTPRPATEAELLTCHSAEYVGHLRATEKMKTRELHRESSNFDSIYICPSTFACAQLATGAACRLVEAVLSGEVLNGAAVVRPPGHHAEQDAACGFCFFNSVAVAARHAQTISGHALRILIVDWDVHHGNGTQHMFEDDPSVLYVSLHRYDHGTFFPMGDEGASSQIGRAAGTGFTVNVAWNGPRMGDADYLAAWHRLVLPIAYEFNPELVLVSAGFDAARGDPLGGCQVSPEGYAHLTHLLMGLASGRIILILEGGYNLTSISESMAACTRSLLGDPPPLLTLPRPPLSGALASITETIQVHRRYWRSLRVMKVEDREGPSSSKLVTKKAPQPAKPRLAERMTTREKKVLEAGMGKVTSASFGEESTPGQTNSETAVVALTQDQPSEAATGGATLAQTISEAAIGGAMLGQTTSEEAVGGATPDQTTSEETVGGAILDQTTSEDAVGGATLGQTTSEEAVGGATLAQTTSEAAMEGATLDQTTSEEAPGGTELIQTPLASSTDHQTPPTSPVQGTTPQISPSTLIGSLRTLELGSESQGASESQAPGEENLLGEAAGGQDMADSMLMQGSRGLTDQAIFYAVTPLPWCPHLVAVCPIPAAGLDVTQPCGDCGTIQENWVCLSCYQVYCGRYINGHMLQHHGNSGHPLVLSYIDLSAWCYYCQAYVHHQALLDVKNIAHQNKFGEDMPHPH

[2] = target: Protein deacetylase HDAC6 (Homo sapiens) (UniProt Q9UBN7); settings: at 10 µM; remark: listed apart in the source

| Compound | inhibition [1] [%] | inhibition [2] [%] |
| --- | --- | --- |
| C=CC(=O)N1CCC[C@@H](n2nc(-c3ccc(Oc4ccccc4)cc3)c3c(N)ncnc32)C1 | 73 | – |
| MONOCTANOIN, CHEMBL6066833 | – | -5.59 |
| CCCC(=O)c1cc(F)ccc1OCC(O)CNC(C)(C)C (configuration not stated) | -1.16 | – |
| O=C1NC(O)CCN1[C@@H]1O[C@H](CO)[C@@H](O)[C@H]1O (some centres not stated) | 15.9 | – |
| N=C1CCCN1Cc1[nH]c(=O)[nH]c(=O)c1Cl | 55.5 | – |
| O=C1CCC2CCC(=O)N12 | 5.05 | – |
| CCOCCOc1ccccc1C(N)=O | 5.9 | – |
| COc1cc(OC)c(/C=C2/C(=O)Nc3ccccc32)c(OC)c1 | -6 | – |
| O=C(O)CCCCCCCCCCCCCCc1ccc(I)cc1 | 21.6 | – |
| Nc1nc(=O)c2sc(=O)n([C@@H]3O[C@H](CO)[C@@H](O)[C@H]3O)c2[nH]1 | 7.72 | – |
| O=C(NCc1ccccc1)c1csc(Nc2ccncn2)n1 | 44.2 | – |
| Cn1cccc1/C=C1\C(=O)NC(=O)c2ccccc21 | 61.5 | – |
| Cc1cc(C)cc(NC(=O)Cc2ccc(OC(C)(C)C(=O)O)cc2)c1 | -3.44 | – |
| COC1(C[S+]([O-])c2ccccc2)CCN(CCc2c[nH]c3ccc(F)cc23)CC1 (configuration not stated) | 4.5 | – |
| C[C@@]1(O)[C@H](O)[C@@H](CO)O[C@H]1n1cnc2c(NC3CCCC3)nc(Cl)nc21 | -7.46 | – |
| Nc1ccn([C@H]2CO[C@@H](CO)S2)c(=O)n1 | 9.97 | – |
| NYSTATIN, CHEMBL5465559 | – | 30.5 |
| C[C@@H](N[C@H]1CCCC[C@@H]1NC(=O)c1ccc(Cl)cc1)c1cccc2ccccc12 | 18.9 | – |
| Nc1c(CC(=O)O)cccc1C(=O)c1ccccc1 | 0.48 | – |
| C[C@@H](C(=O)O)c1ccc(-c2ccccc2)c(F)c1 | 0.12 | – |
| CC(O)C(CO)NC(=O)C1CSSCC(NC(=O)C(N)Cc2ccccc2)C(=O)NC(Cc2ccccc2)C(=O)NC(Cc2c[nH]c3ccccc23)C(=O)NC(CCCCN)C(=O)NC(C(C)O)C(=O)N1 (configuration not stated) | 19.6 | – |
| O=c1c(O)c(-c2ccc(O)c(O)c2)oc2cc(O)cc(O)c12 | 98.5 | – |
| CNC(C)CC1CCCCC1 (configuration not stated) | -3.99 | – |
| CN(C)c1nc(N)c(C(=O)Nc2cccnc2)nc1Cl | 100 | – |

| Compound | inhibition [1] [%] | inhibition [2] [%] |
| --- | --- | --- |
| C/C(=C(/CCOC(=O)C(C)C)SS/C(CCOC(=O)C(C)C)=C(\C)N(C=O)Cc1cnc(C)nc1N)N(C=O)Cc1cnc(C)nc1N | 9.58 | – |
| COc1cc(CN2CCN(c3ccc(F)cc3)CC2)cc(OC)c1OC | 16.8 | – |
| CC1(C)CC[C@]2(C(=O)O)CC[C@]3(C)[C@H](C(=O)C=C4[C@@]5(C)C=C(C#N)C(=O)C(C)(C)[C@@H]5CC[C@]43C)[C@@H]2C1 | 11.2 | – |
| O/N=C/c1cc[n+](COC[n+]2ccc(/C=N/O)cc2)cc1 | -4.53 | – |
| CC[N+](C)(CC)CCC[n+]1c(-c2ccccc2)c2cc(N)ccc2c2ccc(N)cc21 | 60.2 | – |
| Cn1c(/C=C/C(=O)NO)ccc1/C=C/C(=O)c1cccc(F)c1 | 98.6 | – |
| Oc1cc(CNC(=S)/C=C/c2cc(O)c(O)c(Br)c2)cc(O)c1O | 36 | – |
| C#Cc1cncc([C@@H]2CCCN2C)c1 | 18.9 | – |
| Cc1ccc([N+](=O)[O-])cc1O | 25.1 | – |
| CCCC(CCC)C(=O)NCc1ccc2c(cnn2-c2ccccc2OC)c1 | -9.99 | – |
| CC(C)(C(=O)O)c1ccc(C(=O)CCCN2CCC(OC(c3ccccc3)c3ccccc3)CC2)cc1 | 3.08 | – |
| CC(C1=C(CCN(C)C)Cc2ccccc21)c1ccccn1 (configuration not stated) | -6.73 | – |
| CC(C)(C)NCC(O)c1cc(Br)no1 (configuration not stated) | 18.5 | – |
| Cc1c(C(=O)Nc2ccc(N3CCC(N4CCOCC4)CC3)c(C#N)c2)cnn1-c1ccc(Cl)cc1 | 9.57 | – |
| Cc1ccc(NC2=NCCN2)c(Cl)c1 | 7.22 | – |
| CCCc1ccc(C(=O)O)cc1 | 29.1 | – |
| CCOC(=O)C12CC1/C(=N\O)c1ccccc1O2 (configuration not stated) | 38.5 | – |
| COc1cccc2c1C(=O)c1c(O)c3c(c(O)c1C2=O)C[C@@](O)(C(=O)CO)C[C@@H]3O[C@H]1C[C@H](N)[C@H](O[C@@H]2CCCCO2)[C@H](C)O1 | 92.2 | – |
| Cn1cc(-c2ccc(F)c(C(F)(F)F)c2)nc1C1CCN(c2ncnc3[nH]ncc23)CC1 | 24 | – |
| c1ccc2sc(SNC3CCCCC3)nc2c1 | 80 | – |
| CCOC(=O)Nc1nc2ccccc2[nH]1 | 34.2 | – |
| CN(C)CCOc1ccc(/C(=C(/CCCl)c2ccccc2)c2ccccc2)cc1 | 33.5 | – |
| Cc1[nH]cnc1-c1ccc(Cl)cc1 | 80.5 | – |
